For the assay, the target named is Cellular tumor antigen p53 (Homo sapiens) (UniProt P04637). Description: Primary qHTS for small molecule compounds that upregulate eGFP-tagged delta133p53alpha (in N-terminal) cells. (AID 2060322). Further: nearly all actives have a fitted effect of over 75% in size.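 On activation: series mostly up to about 56 µM; 0% = DMSO vehicle and 100% = reference activator.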 The note with it: NCI-H358 eGFP-delta133p53alpha fluorescence, 24 h; activation: active compounds read high. In short, it runs like this:
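NCI-H358 cells pre-induced 24 h with 10 ng/ml doxycycline for eGFP-delta133p53alpha, plated dox-free and exposed 24 h at 37C to titrated compounds. Fixed, Hoechst-stained; gated GFP peak intensity by laser scanning cytometry, normalized to DMSO (0%) and 57.5 uM 5-azacytidine (100%).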
(Quantitative high-throughput screening tests each substance at several concentrations.)

Where “and” joins values, the source holds several entries; their conditions need not be identical. Equal values may be shown once. Results filed as inconclusive are left out. Values without a mark were called inactive. Calls of active or inactive are those of the source. The call rests on the fitted dose curve; in most records, active means well fitted activation curve with a large enough effect; inconclusive means small, poorly fitted or top-dose-only effect; inactive means no such curve, though single readings can be large or run the other way.
Potency means the concentration at half of the fitted maximal effect.

Sequence of Cellular tumor antigen p53 (Homo sapiens) (P04637 whole entry, looked up): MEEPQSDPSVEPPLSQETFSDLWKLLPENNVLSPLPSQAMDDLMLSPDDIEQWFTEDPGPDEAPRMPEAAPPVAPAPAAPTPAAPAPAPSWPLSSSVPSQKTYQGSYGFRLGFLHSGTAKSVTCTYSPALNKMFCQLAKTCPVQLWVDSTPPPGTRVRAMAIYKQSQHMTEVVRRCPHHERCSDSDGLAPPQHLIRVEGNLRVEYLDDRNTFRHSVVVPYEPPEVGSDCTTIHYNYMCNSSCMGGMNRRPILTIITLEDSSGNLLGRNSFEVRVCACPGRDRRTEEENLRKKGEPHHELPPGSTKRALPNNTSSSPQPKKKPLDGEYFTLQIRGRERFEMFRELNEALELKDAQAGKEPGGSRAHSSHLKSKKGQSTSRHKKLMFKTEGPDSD

Regarding `O=C(O)c1[nH]n(-c2ccc(S(=O)(=O)O)cc2)c(=O)c1N=Nc1ccc(S(=O)(=O)O)cc1`, the activation was 3.95%.
Still for that read-out and setting: then `CCCCCCCCCCCCCCCC(=O)OC[C@@H](NC(=O)C(Cl)Cl)[C@H](O)c1ccc([N+](=O)[O-])cc1`, with 7.1%; and `COC(=O)C1=C(C)NC(C)=C(C(=O)OCC(C)=O)C1c1ccccc1[N+](=O)[O-]` (stereo not drawn), with 1.69%.
Regarding `CC1=C(C(=O)O)N2C(=O)[C@@H](NC(=O)[C@H](N)c3ccccc3)[C@H]2SC1`, the activation is -27.6%.
Still for that read-out and setting: with `CCOc1ccc(Cc2nccc3cc(OCC)c(OCC)cc23)cc1OCC` the figure was -22.6%.
Take `NS(=O)(=O)c1ccc(C(=O)O)cc1`: the activation is -37.9%.
Consider `NC(=O)c1ncn([C@@H]2O[C@H](CO)[C@@H](O)[C@@H]2O)n1`, for which the activation is -6.05%.
Still for that read-out and setting: with `[O-][n+]1cccc(/C(Cl)=N/OC[C@@H](O)CN2CCCCC2)c1` the figure was -6.69%.
Still for that read-out and setting: with `CC(=O)c1ccc(O)c(C(N)=O)c1` the figure was -19.8%; with `CCC(=O)O[C@]1(C(=O)CO)CC[C@H]2[C@@H]3CCC4=CC(=O)CC[C@]4(C)[C@@H]3CC[C@@]21C`, 38%.
Still for that read-out and setting: then `CN1N=C(C(N)=O)CCC1=O`, with -6.21%; and `O=C(O)c1ccc(S(=O)(=O)N(Cl)Cl)cc1`, with 20.9%; and `Cn1c(=O)c2c(ncn2CC(=O)O)n(C)c1=O`, with 1.69%.
For `CCCCC(CC)CN=C(N)NC(N)=NCCCCCCN=C(N)NC(N)=NCC(CC)CCCC` (stereo not drawn), the Potency was 13.8 µM (active).
For the compound `COCCc1ccc(OCC2CO2)cc1` (stereo not drawn), the activation was 7.53%.
For `Nc1cccc2c(N)cccc12`, the Potency is 28.2 µM (active).
Regarding `OCc1c[nH]c2ccccc12`, the Potency is 31.7 µM (active).
As to `Cc1cccn2c(=O)c(-c3nnn[nH]3)cnc12`, the activation was -7.34%.
Still for that read-out and setting: then `CCCC(CCC)(C(=O)OCC)C(=O)OCC`, with -3.95%; and `O=C1c2ccccc2C(=O)C1c1ccc(Br)cc1`, with -22%.
The same measure, in the same setting: with `CC[C@]12C=CCN3CC[C@@]4(c5cc([C@@]6(C(=O)OC)C[C@H]7C[C@@H](C(C)(F)F)CN(Cc8c6[nH]c6ccccc86)C7)c(OC)cc5N(C)[C@H]4[C@@](O)(C(=O)OC)[C@H]1OC(C)=O)[C@@H]32` the figure was -7.99%; with `CCOC(=O)N1CCC(n2c(=O)[nH]c3cc(Cl)ccc32)CC1`, -16.4%; with `CC(C)=CCNc1ncnc2c1ncn2[C@@H]1O[C@H](CO)[C@@H](O)[C@H]1O`, -20.9%.
On to `CC(Oc1c(Cl)cccc1Cl)C1=NCCN1` (stereo not drawn), for which the activation is 3.35%.
Regarding `CN[C@H](CC(C)C)C(=O)N[C@H]1C(=O)N[C@@H](CC(N)=O)C(=O)N[C@@H]2C(=O)N[C@H]3C(=O)N[C@H](C(=O)N[C@H](C(=O)O)c4cc(O)cc(O)c4-c4cc3ccc4O)[C@H](O)c3ccc(c(Cl)c3)Oc3cc2cc(c3O[C@@H]2O[C@H](CO)[C@@H](O)[C@H](O)[C@@H]2O[C@H]2C[C@](C)(N)[C@H](O)[C@H](C)O2)Oc2ccc(cc2Cl)[C@H]1O`, the activation was 4.73%.
Same read-out and setting: then `CCCSc1ccc2nc(NC(=O)OC)[nH]c2c1`, with 6.69%; and `OCc1ccccc1O[C@@H]1O[C@H](CO)[C@H](O)[C@H](O)[C@H]1O`, with 15.8%.
Still for that read-out and setting: then `COC(=O)/C=C(/C)N`, with 8.47%; and `N[C@@H](C(=O)N[C@@H]1C(=O)N2C(C(=O)O)=C(Cl)CS[C@H]12)c1ccccc1`, with -19.2% and 26.9%; and `O=C1c2c(O)cccc2[C@@H]([C@@H]2O[C@H](CO)[C@@H](O)[C@H](O)[C@H]2O)c2cc(CO)cc(O)c21`, with -15.3%.
Consider `CCCSS/C(CCO)=C(\C)N(C=O)Cc1cnc(C)nc1N`, for which the Potency was 30.9 µM (active).
With `C[C@@H](N)C(=O)O`, the activation is 5.02%.
Still for that read-out and setting: with `C[C@]12CCC(=O)C=C1CC[C@@H]1[C@@H]2[C@@H](O)C[C@@]2(C)[C@H]1CC[C@]2(O)C(=O)COC(=O)CCC(=O)O` the figure was 1.69%.
Same read-out and setting: then `c1ccc2occc2c1`, with -5.08%; and `CC(O)=C(C#N)C(=O)Nc1ccc(C(F)(F)F)cc1`, with 11.7%.
With `CNCc1ccccc1`, the activation was 6.21%.
As to `O=C(Nc1ccccc1)Nc1ccc(-c2ccc(C(=O)[C@H]3CCC[C@H]3C(=O)O)cc2)cc1`, the activation was -3.35%.
On the same count and under the same terms, with `CC(=O)Oc1cccc(C)c1` the figure was -28.8%.
Regarding `C/C=C1\[C@H]2C=C(C)C[C@]1(N)c1ccc(=O)[nH]c1C2`, the activation was 5.08%.
With `N#Cc1cc(NC(=O)C(=O)O)c(Cl)c(NC(=O)C(=O)O)c1`, the activation was 0.565%.
The same measure, in the same setting: then `C[C@@H](O)[C@H]1C(=O)N2C(C(=O)OCOC(=O)C(C)(C)C)=C(SC3CN(C4=NCCS4)C3)[C@H](C)[C@H]12`, with -12.3%; and `COc1ccc(-c2coc3cc(O)ccc3c2=O)cc1`, with -10.4%.
Regarding `NC(CO)(CO)CO`, the activation is -22%.
Same read-out and setting: with `OC[C@@H](O)[C@@H](O)[C@H](O)[C@H](O)CO` the figure was -9.21%.
On the same count and under the same terms, then `OC[C@@H](O)[C@@H](O[C@@H]1O[C@H](CO)[C@H](O)[C@H](O)[C@H]1O)[C@H](O)[C@@H](O)CO`, with -8.37%; and `CC(=O)N[C@H]1[C@H]([C@H](O)[C@H](O)CO)OC(C(=O)O)=C[C@@H]1N=C(N)N`, with 5.02%.
The same measure, in the same setting: then `CCCCCCCCCCCCCCC[C@H](O)[C@@H](N)CO`, with 18.4%.
As for `C[C@H](NCc1ccc2c(c1)nc(NC(=O)c1ccc(-c3cn[nH]c3)s1)n2CCc1ccccc1)C(C)(C)C`, the Potency was 6.11 µM (active).
For `CCOC(=O)[C@H](CCc1ccccc1)N[C@@H](C)C(=O)N1Cc2ccccc2C[C@H]1C(=O)O`, the activation is 17.6%.
Same read-out and setting: then `CCCCCCCC/C=C/C(=O)O`, with -2.82%; and `CC(C)(c1ccc(O)cc1)c1ccc(O)cc1`, with -17.5%; and `Nc1ncnc(Nc2ccccc2)n1`, with -16.7%.
Same read-out and setting: with `C=C[C@@]1(C)CC(=O)[C@]2(O)[C@@]3(C)[C@@H](O)CCC(C)(C)[C@@H]3[C@H](O)[C@H](OC(C)=O)[C@@]2(C)O1` the figure was -2.51%; with `CCCCN=C(N)NC(=N)N`, 9.6%; with `CN(C)CCOc1ccc(C(=C(CCCl)c2ccccc2)c2ccccc2)cc1`, 17.8%.
In the case of `Cc1ccc2c(Cl)cc(Cl)c(O)c2n1`, the activation is 7.34%.
Still for that read-out and setting: with `O=C1CC2(CCCC2)CC(=O)N1CCNCC1COc2ccccc2O1` (stereo not drawn) the figure was -5.86%; with `O=S1(=O)c2cccc3cccc(c23)N1CCCN1CCN(c2ccc(F)cc2)CC1`, 8.47%.
Same read-out and setting: then `N#Cc1ccc(-c2csc(NN=C3CCCC3)n2)cc1`, with -8.94%.
For `CC(C)=CCCC(C)=CCCC(C)=CCSc1ccccc1C(=O)O`, the activation was 4.74%.
Still for that read-out and setting: then `O=C(Nc1ccc(Cl)c(Cl)c1)C1CC1`, with -7.53%; and `COC(=O)c1cc(Cl)ccc1NS(=O)(=O)C(F)(F)F`, with 8.47%.
With `COCc1c(C(C)C)nc(C(C)C)c(/C=C/[C@@H](O)C[C@@H](O)CC(=O)O)c1-c1ccc(F)cc1`, the activation was 27.7%.
For `CC(=O)Nc1ccc(CC(=O)O)cc1`, the activation was 6.21%.
In the case of `CN(C)CCC[C@@]1(c2ccc(F)cc2)OCc2cc(C#N)ccc21`, the activation is 15.3%.
In the case of `Cc1[nH]c(C=C2C(=O)Nc3ccc(S(=O)(=O)N(C)c4cccc(Cl)c4)cc32)c(C)c1C(=O)N1CCN(C)CC1`, the Potency was 6.11 µM (active).
Regarding `CCCCCCCCCCCCCCNCCO`, the activation was -16.7%.
Same read-out and setting: with `N[C@H](C(=O)O)[C@@H](O)c1ccc(O)c(O)c1` the figure was 5.02%; with `CC(C(=O)O)c1ccc(C(=O)c2cccs2)cc1` (stereo not drawn), 9.21%.
The same measure, in the same setting: then `COc1cc(C(=S)N2CCOCC2)cc(OC)c1OC`, with -16.4%; and `CCCCN1CCCC1C(=O)Nc1c(C)cc(C)cc1C` (stereo not drawn), with 27.6%; and `CCOc1cc(OCC)c(C(=O)CCC(=O)O)cc1OCC`, with -15.3%.
On the same count and under the same terms, with `Cc1ccc2nc(NC(=O)CSc3nc4c(c(=O)n3C)SC(C)C4)sc2c1` (stereo not drawn) the figure was 21.2%.
On to `NC1CCN(c2cccc(Cl)n2)CC1`, for which the activation is -10.7%.
As for `CC(C)(C)C(=O)NCCCC(=O)O`, the activation was -17.6%.
On to `CO[C@H]1/C=C\O[C@@]2(C)Oc3c(C)c(O)c4c(O)c(c5c(nc6cc(C)ccn65)c4c3C2=O)NC(=O)/C(C)=C\C=C/[C@H](C)[C@H](O)[C@@H](C)[C@@H](O)[C@@H](C)[C@H](OC(C)=O)[C@@H]1C`, for which the activation is -1.91%.
On the same count and under the same terms, then `COC1=C2C[C@@H](C)C[C@H](OC)[C@@H](O)[C@@H](C)C=C(C)[C@H](OC(N)=O)[C@@H](OC)C=CC=C(C)C(=O)NC(=CC1=O)C2=O`, with -17.1%.
Turning to `Cn1cc(C=C2C(=O)Nc3cccnc32)c2ccccc21`, the Potency is 24.3 µM (active).
As for `Oc1cccc2[nH]ccc12`, the activation was -5.08%.
For `CCCCCCCCCCCCCCCCN`, the activation was -20.1%.
For the compound `NCCC(O)(P(=O)(O)O)P(=O)(O)O`, the activation was -6.21%.
Still for that read-out and setting: with `OC(CCN1CCCCC1)(c1ccccc1)c1ccccc1` the figure was 1.69%.
The same measure, in the same setting: then `Cc1c(F)cc2c(=O)c(C(=O)O)cn3c2c1CCC3C` (stereo not drawn), with 16.7%.
With `O=C(O)c1c(O)c(-c2ccccc2)nc2ccccc12`, the activation was 22%.
Turning to `CN1CCCC(CC2c3ccccc3Sc3ccccc32)C1` (stereo not drawn), the activation is 14.2%.
Same read-out and setting: with `COc1c(C)c2c(c(O)c1CC=C(C)CCC(=O)OCCN1CCOCC1)C(=O)OC2` the figure was 13.4%.
The same measure, in the same setting: with `O=C(O)C[C@H](O)C[C@H](O)C=Cc1c(C2CC2)nc2ccccc2c1-c1ccc(F)cc1` the figure was -5.06%; with `CCCCC1=NC2(CCCC2)C(=O)N1Cc1ccc(-c2ccccc2-c2nn[nH]n2)cc1`, 6.69%.
